Test results as given in PubChem BioAssay (Tox21).
Records with an inconclusive call do not appear. Values without a mark were called inactive. Calls come from the whole dose curve.
% is set by controls: 0 for no effect and ±100 for the full control effect.

Test: qHTS assay for small molecule agonists of the antioxidant response element (ARE) signaling pathway - cell viability counter screen (AID 743203); note: nearly all actives have a fitted effect of over 55% in size
Conditions: ARE-bla HepG2 viability, CellTiter-Glo luminescence, 16 h; series mostly up to 73.3 µM; viability change, negative = cytotoxic: at the top concentration
From the text: National Center for Advancing Translational Sciences [NCATS]
NIH Chemical Genomics Center [NCGC]
U.S. Environmental Protection Agency [EPA]
National Institutes of Environmental Health Sciences [NIEHS]
National Toxicology Program [NTP]
U.S. Food and Drug Administration [FDA]
Oxidative stress has been implicated in the pathogenesis of a variety of diseases ranging from cancer to neurodegeneration. The antioxidant response element (ARE) signaling pathway plays an important role in the amelioration of oxidative stress. The CellSensor ARE-bla HepG2 cell line (Invitrogen) can be used for analyzing the Nrf2/antioxidant response signaling pathway. Nrf2 (NF-E2-related factor 2) and Nrf1 are transcription factors that bind to AREs and activate these genes. The CellSensor ARE-bla Hep G2 cell line contains a beta-lactamase reporter gene under control of the Antioxidant Response Element (ARE) stably integrated into HepG2 cells. The activation of the report gene under culture conditions can be detected by fluorescence intensity. This cell line has been used to screen the Tox21 10K compound library to identify agonists that induce oxidative stress. The cytotoxicity of the Tox21 compound library against the ARE-bla cell line was tested in parallel by measuring the cell viability using CellTiter-Glo assay (Promega, Madison, WI) in the same wells.
Tox21 Assay Protocol Summary:
ARE-bla HepG2 cells were dispensed at 2,000 cells/5 ul/well in 1536-well white wall/solid bottom plates using a Multidrop Combi (ThermoFisher Scientific, Waltham, MA) dispenser. After the assay plates were incubated at 37C/5% CO2 for 5 hrs, 23 nL of compounds dissolved in DMSO, positive controls or DMSO only was transferred to the assay plate by a pintool work station (Kalypsys, San Diego, CA). The plates were incubated at 37C/5% CO2 for 16 hrs, followed by addition of 4 ul/well of CellTiter-Glo reagent into the assay plates using a Flying Reagent Dispenser (Aurora Discovery, San Diego, CA). After 30 min incubation at room temperature, the luminescence intensity in the assay plates was measured using a ViewLux (PerkinElmer, Shelton, CT) plate reader.
In the case of `CCc1cc(OC)c(C[C@H](C)N)cc1OC`, the “viability change, negative = cytotoxic” value was -4.66% [at 94.8 µM]. In the case of `C=C1CC[C@@]2(O)[C@H]3Cc4ccc(O)c5c4[C@@]2(CCN3CC2CC2)[C@H]1O5`, the “viability change, negative = cytotoxic” value was 8.13%. For `CC[C@@H](CO)NC(=O)[C@@H]1C=C2c3cccc4c3c(cn4C)C[C@H]2N(C)C1`, the “viability change, negative = cytotoxic” value was 1.78%. In the case of `C1CN2CCC1CC2`, the “viability change, negative = cytotoxic” value was 13.9%. In the case of `CCN(CCO)CCO`, the “viability change, negative = cytotoxic” value was -13.3%. For `O=C1CCCCC1Cl` (stereo not given), the “viability change, negative = cytotoxic” value was 3.8% [at 94.8 µM]. With `CN1COCN(Cc2cnc(Cl)s2)/C1=N\[N+](=O)[O-]` the “viability change, negative = cytotoxic” value was 7.07%. For `CN(CCO)CCO`, the “viability change, negative = cytotoxic” value was 6.33% [at 94.8 µM]. For `COP(=O)(OC)O/C(C)=C/C(=O)N(C)C`, the “viability change, negative = cytotoxic” value was 4.51% [at 94.8 µM]. In the case of `CC#Cc1cc(C)nc(Nc2ccccc2)n1`, the “viability change, negative = cytotoxic” value was 0.43%. With `Cl/C=C/CCl` the “viability change, negative = cytotoxic” value was 6.32% [at 94.8 µM]. For `N#CC(Br)(Br)C(N)=O`, the “viability change, negative = cytotoxic” value was 3.87%. In the case of `CN1C(=O)COc2c(C(=O)NC3CN4CCC3CC4)cc(Cl)cc21` (stereo not given), the “viability change, negative = cytotoxic” value was 9.29%. In the case of `CCCCCCCCBr`, the “viability change, negative = cytotoxic” value was -22.5%. For `O=C(Cl)/C=C/C(=O)Cl`, the “viability change, negative = cytotoxic” value was 0.1% [at 94.8 µM]. With `CCCC(C)C1(CC)C(=O)N=C(S)NC1=O` (stereo not given) the “viability change, negative = cytotoxic” value was -0.795%. With `CCOC(=O)CC(SP(=S)(OC)OC)C(=O)OCC` (stereo not given) the “viability change, negative = cytotoxic” value was 10.6%. For `CC(C)[C@]12CC(=O)[C@H](C)[C@H]1C2`, the “viability change, negative = cytotoxic” value was 3.51%. With `CCC(=O)c1ccc(Cl)cc1` the “viability change, negative = cytotoxic” value was 12.5%. In the case of `O=P(O)(O)c1ccccc1`, the “viability change, negative = cytotoxic” value was 14.7%. For `BrCC1CO1` (stereo not given), the “viability change, negative = cytotoxic” value was -5.28% [at 94.8 µM]. For `CN=CNc1ccc(C)cc1C`, the “viability change, negative = cytotoxic” value was -15.1%. In the case of `CC(=O)OCC1=C(C(=O)O)N2C(=O)[C@@H](N)[C@H]2SC1`, the “viability change, negative = cytotoxic” value was -5.34% [at 34.3 µM]. With `Cc1ccc2cc(C)ccc2c1` the “viability change, negative = cytotoxic” value was -5.85%. With `CC1NCCOC1c1ccccc1` (stereo not given) the “viability change, negative = cytotoxic” value was 8.77%. For `C#CCOC(=O)/C=C(C)/C=C/CC(C)CCCC(C)C` (stereo not given), the “viability change, negative = cytotoxic” value was 13.6%. In the case of `CCCN1CCC[C@@H]2Cc3nc(N)ncc3C[C@H]21`, the “viability change, negative = cytotoxic” value was 0.0656%. In the case of `CCCCCCC(=O)CCCCCC/C=C/C[C@@H](O)[C@H](O)[C@@](N)(CO)C(=O)O`, the “viability change, negative = cytotoxic” value was -0.237% [at 34.3 µM]. With `CCOP(=S)(OCC)Oc1ccc(Cl)cc1Cl` the “viability change, negative = cytotoxic” value was -1.96%. In the case of `O=C(NC(=O)c1c(F)cccc1F)Nc1cc(Cl)c(F)c(Cl)c1F`, the “viability change, negative = cytotoxic” value was 7.36%. For `CCC1(c2ccccc2)C(=O)N(COC)C(=O)N(COC)C1=O`, the “viability change, negative = cytotoxic” value was 7.99%. In the case of `CCN(CC)C1CCCCC1`, the “viability change, negative = cytotoxic” value was -11.9%. With `O=C1CC(=O)NC(=O)N1` the “viability change, negative = cytotoxic” value was -1.98%. In the case of `CCOC(=O)N(C)N=O`, the “viability change, negative = cytotoxic” value was 5.65%. In the case of `CC(C)(C)C(=O)C(Cl)Cl`, the “viability change, negative = cytotoxic” value was 2.93%. For `CNC(=O)NC(O)C(Cl)(Cl)Cl` (stereo not given), the “viability change, negative = cytotoxic” value was 3.45%. For `Cc1ccc(S(=O)(=O)N[C@@H](CCCCN)C(=O)CCl)cc1`, the “viability change, negative = cytotoxic” value was 5.74%. For `O=C(Cl)CCl`, the “viability change, negative = cytotoxic” value was -0.129% [at 94.8 µM]. For `CCCCOC(C)=O`, the “viability change, negative = cytotoxic” value was -5.65% [at 94.8 µM]. In the case of `CN(C)CCc1c[nH]c2cccc(OP(=O)(O)O)c12`, the “viability change, negative = cytotoxic” value was -5.72%.
